Source: PubChem
The list is not random: actives were taken first. Their share in the collection is about 3.1%.
PP5 primary: inhibitors of human protein phosphatase 5 (PP5); purified PP5c, OMFP substrate fluorescence; inhibition, % at 6.7 µM; actives 0.18% (n = 320,000);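 active = inhibition above the campaign's mean inhibition across all tested compounds plus 3 SD, cut at about 9.5% in these data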;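 also: 0% = DMSO only and 100% = 100 µM cantharidin control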
SKKanGAS inh: inhibitors of SKKanGAS S. pyogenes growth in kanamycin (SK-promoter or general growth effect); BacTiter-Glo, 6 h; inhibition, % at 7.5 µM; actives 1.3% (n = 300,000); AID 1662;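 active = mean replicate score, as percent of positive control median, at least 50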;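 also: strain carries kanamycin resistance gene driven by streptokinase promoter and grows in 40 µg/ml kanamycin; loss of luminescence reflects streptokinase promoter inhibition or plain growth inhibition; 0% = median of DMSO wells and 100% = positive control at its reference dose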
PP1 counter: PP1-alpha (human) inhibition in PP5 counter-screen | purified PP1alpha, OMFP fluorescence | inhibition, % at 6.7 µM | P62136 | actives 0.9% (n = 320,000);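 active = inhibition above the mean inhibition of all tested compounds plus 3 SD, computed separately for each screening campaign, cut at about 15% in these data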
Target sequence (P62136 whole entry, looked up): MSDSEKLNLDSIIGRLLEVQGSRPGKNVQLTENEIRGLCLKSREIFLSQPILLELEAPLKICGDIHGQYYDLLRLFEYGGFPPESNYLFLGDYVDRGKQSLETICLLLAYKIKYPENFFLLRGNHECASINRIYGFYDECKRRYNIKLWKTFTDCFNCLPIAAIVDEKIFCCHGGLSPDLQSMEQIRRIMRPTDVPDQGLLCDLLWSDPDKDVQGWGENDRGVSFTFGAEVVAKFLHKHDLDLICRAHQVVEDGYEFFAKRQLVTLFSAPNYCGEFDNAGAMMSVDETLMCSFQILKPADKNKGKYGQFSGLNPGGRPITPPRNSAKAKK
Beta apoptosis: beta cell apoptosis inhibition. INS-1E cytokine-induced death, ATP luminescence, 48 h; percent of positive-control rescue, neutral wells zero. protection from apoptosis, % (test concentration not listed). actives 0.8% (n = 300,000);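 active = Every replicate reaches about 75%, or at least half do and their mean reaches it too, limit read from the data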;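 also: 0% = cytokine-treated negative control wells and 100% = positive control rescue; higher means more ATP so stronger rescue from cytokine killing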
CSC inhib: cancer stem cell inhibition; cancer stem cell-like cells viability, luminescence; inhibition, % at 7.5 µM; actives 1.1% (n = 300,000); AID 2717; in the data active = inhibition above about 75%; tested in HMLE shEcad cells
PP1 confirm: confirmation of human PP1 phosphatase inhibitors; inhibition, % at 6.7 µM; actives 52% (n = 1,900); purified PP1alpha, OMFP substrate fluorescence; AID 2358; shares compounds with PP1 counter;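 active = mean PP1 inhibition above a set limit taken from the earlier primary screen, cut at about 15% in these data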
PP5 counter: counter-screen for PP1 inhibitors: human PP5 phosphatase inhibition | shares compounds with PP1 counter | purified PP5c, OMFP fluorescence | inhibition, % at 6.7 µM | actives 4% (n = 1,900);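 active = mean PP5 inhibition over triplicate wells above about 9.5% taken from the earlier PP1 screen, limit read from the data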
* = called active by the depositor.

Results for COC(=O)c1ccc(C2C(C(=O)c3ccco3)=C(O)C(=O)N2c2cc(C)on2)cc1 (stereo not given) ?
PP5 primary: -1; SKKanGAS inh: -9; PP1 counter: 7; Beta apoptosis: -3; CSC inhib: 1

How did Cc1cc(C)nc(SCC(=O)c2ccc(F)c(C)c2)n1 do in these assays?
PP5 primary: 0; SKKanGAS inh: -2; PP1 counter: 43*; Beta apoptosis: -6; CSC inhib: 4; PP1 confirm: -3; PP5 counter: -4

How did CCc1ccc2nc(N3C(=O)C(O)=C(C(=O)c4ccco4)C3c3cccs3)sc2c1 (stereo not given) do in these assays?
PP5 primary: 4; SKKanGAS inh: 88*; PP1 counter: 29*; Beta apoptosis: 0; CSC inhib: 21; PP1 confirm: 24*; PP5 counter: 1

What do the screens show for `Cc1cc(C)c2nc(N3C(=O)C(O)=C(C(=O)c4ccco4)C3c3cccc(O)c3)sc2c1` (stereo not given)?
PP5 primary: 3; PP1 counter: 34*; Beta apoptosis: -3; CSC inhib: 55; PP1 confirm: 26*; PP5 counter: 2

What do the screens show for `COC(=O)/C(C#N)=C/c1c(Oc2cccc(C)c2C)nc2ccccn2c1=O`?
PP5 primary: 0; SKKanGAS inh: 10; PP1 counter: -3; Beta apoptosis: 6; CSC inhib: -10

What do the screens show for `Oc1[nH]c(=S)sc1C=C1N=c2ccccc2=N1`?
PP5 primary: 1; SKKanGAS inh: 6; PP1 counter: 7; CSC inhib: -10

How did C/C(CC(=O)Nc1ccc(OCc2ccccc2)cc1)=N\NC(=O)C(=O)Nc1cccc(C)c1 do in these assays?
PP5 primary: -2; SKKanGAS inh: 16; PP1 counter: 18*; Beta apoptosis: -2; CSC inhib: 13; PP1 confirm: 0; PP5 counter: -6

What do the screens show for `COc1cnc(-c2ccccn2)nc1N(C)c1ccccc1`?
PP5 primary: 5; SKKanGAS inh: 72*; PP1 counter: 28*; Beta apoptosis: 92*; CSC inhib: 98*; PP1 confirm: 28*; PP5 counter: -2

How did OCCNCC(O)Cn1c2ccccc2c2ccccc21 (stereo not given) do in these assays?
PP5 primary: 0; SKKanGAS inh: 2; PP1 counter: -3; Beta apoptosis: 3; CSC inhib: 18

Results for N#Cc1c(SCC(=O)Nc2nc3ccc(Br)cc3s2)sc2c(O)cc(=O)[nH]c12 ?
PP5 primary: 0; SKKanGAS inh: 34; PP1 counter: 18*; Beta apoptosis: 3; CSC inhib: -2; PP1 confirm: 13; PP5 counter: 0

What do the screens show for `CCN(CC)CCC(c1ccc(N(C)C)cc1)c1c(OC)cc(OC)c2ccc(=O)oc12` (stereo not given)?
PP5 primary: 4; SKKanGAS inh: -2; PP1 counter: -1; Beta apoptosis: 3; CSC inhib: 9

How did COc1cc(C2c3c(c(C)c(C)oc3=O)Oc3c(C)c(C)oc(=O)c32)ccc1OS(=O)(=O)c1ccc(C)cc1 do in these assays?
PP5 primary: -1; PP1 counter: 21*; Beta apoptosis: 4; CSC inhib: 7; PP1 confirm: 26*; PP5 counter: -3

Results for CCC1(c2ccccc2)NC(=O)N(CC(=O)N(C)CC(=O)Nc2ccc(F)c(F)c2F)C1=O (stereo not given) ?
PP5 primary: 1; SKKanGAS inh: -1; PP1 counter: -4; Beta apoptosis: 0; CSC inhib: 3

What do the screens show for `CC(=O)c1ccc(OCC(=O)N2CCN(S(=O)(=O)c3ccc(C)cc3C)CC2)cc1`?
PP5 primary: 1; SKKanGAS inh: -4; PP1 counter: -2; Beta apoptosis: 3; CSC inhib: 0

How did Cc1ccc(C(=O)Oc2ccccc2N2CCOCC2)cc1 do in these assays?
PP5 primary: 0; SKKanGAS inh: 8; PP1 counter: -5; Beta apoptosis: -2; CSC inhib: -4

Results for CCCn1c(=O)c(C(=O)NNS(=O)(=O)c2ccc(Cl)cc2)c(O)c2ccccc21 ?
PP5 primary: 0; SKKanGAS inh: 96*; PP1 counter: 22*; Beta apoptosis: -4; CSC inhib: 86*; PP1 confirm: 16*; PP5 counter: -4

Results for CCc1nnc(NS(=O)(=O)c2ccc(NC(=S)NC(=O)/C=C/c3ccc(F)cc3)cc2)s1 ?
PP5 primary: 3; SKKanGAS inh: -7; PP1 counter: 20*; Beta apoptosis: 4; CSC inhib: -7; PP1 confirm: 12; PP5 counter: 2

What do the screens show for `N#Cc1cccc(NC(=O)CSc2cccc[n+]2[O-])c1`?
Beta apoptosis: 1; CSC inhib: -21

What do the screens show for `CN(CC(=O)Nc1ccccc1N1CCCC1)S(=O)(=O)c1ccc(F)cc1`?
PP5 primary: 1; SKKanGAS inh: -1; PP1 counter: 74*; Beta apoptosis: -10; CSC inhib: -12; PP1 confirm: -20; PP5 counter: -3

How did CNS(=O)(=O)c1cc(-c2nnc(Nc3ccc(CC(N)=O)cc3)c3ccccc23)ccc1C do in these assays?
PP5 primary: -2; SKKanGAS inh: 8; PP1 counter: 0; CSC inhib: 2

Results for COc1ccc(C(=O)NC(=C(Cl)Cl)S(=O)(=O)c2ccc(C)cc2)cc1 ?
PP5 primary: -1; SKKanGAS inh: 8; PP1 counter: -7; Beta apoptosis: -8; CSC inhib: 3

What do the screens show for `COc1cnc(-c2ccccn2)nc1Oc1ccccc1`?
PP5 primary: 0; SKKanGAS inh: 57*; PP1 counter: 23*; CSC inhib: -1; PP1 confirm: 17*; PP5 counter: -3

How did Cc1ccc(C)c(Cn2nnc3c(=O)[nH]c(C(=O)NCc4ccco4)nc32)c1 do in these assays?
PP5 primary: 1; SKKanGAS inh: 21; PP1 counter: 19*; Beta apoptosis: -1; PP1 confirm: 4; PP5 counter: -5

Results for CCOc1ccc(/C(O)=C2/C(=O)C(=O)N(c3ncccn3)C2c2ccc(C)cc2)cc1 (stereo not given) ?
PP5 primary: 0; SKKanGAS inh: -4; PP1 counter: -1; Beta apoptosis: -10; CSC inhib: 1

Results for COc1ccccc1OCc1nc(-c2cccc([N+](=O)[O-])c2)no1 ?
PP5 primary: 2; SKKanGAS inh: -2; PP1 counter: 1; Beta apoptosis: 3; CSC inhib: 9
